DT40 TDP1 CPT: growth inhibition of DT40 Tdp1-/-;hTDP1 cells with camptothecin (screen for TDP1 inhibitors); chicken DT40 Tdp1-/-;hTDP1 cells + 20 nM CPT, ATP luminescence, 48 h; Potency, µM (highest dose often 46.2 µM), for the others: top-dose activity change, negative = growth inhibition, most hits filed as inhibitors; 420,000 compounds, 12% hits; AID 686979; also: potency is read from the fitted curve at half-maximal effect; % is scaled to controls: 0 for no effect and ±100 for the full control effect; nearly all actives have a fitted effect of over 55% in size
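Chicken DT40 Tdp1-/- cells complemented with human TDP1, 400 cells/well, exposed to compounds plus 20 nM camptothecin for at least 48 h at 37 C; viability read as ATP content by CellTiter-Glo luminescence.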
DT40 TDP1 no CPT: qHTS for Inhibitors of human tyrosyl-DNA phosphodiesterase 1 (TDP1): qHTS in cells in absence of CPT; AID 686978, 2013; Potency, µM (series often up to 46.2 µM), without a hit: top-dose activity change, negative = growth inhibition, most hits filed as inhibitors; 420,000 compounds, 15% hits; DT40 Tdp1-/- hTDP1 cells, no CPT, ATP luminescence, 48 h; also: potency is read from the fitted curve at half-maximal effect; % is scaled to controls: 0 for no effect and ±100 for the full control effect; nearly all actives have a fitted effect of over 55% in size
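Camptothecin absent (DMSO only). Human TDP1-complemented DT40 knockout cells, 400 cells/well, 37 °C for minimum 48 hr; ATP measured via CellTiter-Glo, 30 min dark incubation, luminescence.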
DRD3 antagonist: D3 dopamine receptor (human) antagonism; P35462; D3R cells, DiscoveRx beta-arrestin luminescence, antagonist mode; stronger effect = lower value; max response, negative = inhibition, %; 360,000 compounds, 2.5% hits; AID 652054; in the data active = max response below about -50%; inconclusive = no clear call, values can overlap the other calls; also: % is scaled to controls: 0 for no effect and ±100 for the full control effect
Target sequence (P35462 whole entry, looked up): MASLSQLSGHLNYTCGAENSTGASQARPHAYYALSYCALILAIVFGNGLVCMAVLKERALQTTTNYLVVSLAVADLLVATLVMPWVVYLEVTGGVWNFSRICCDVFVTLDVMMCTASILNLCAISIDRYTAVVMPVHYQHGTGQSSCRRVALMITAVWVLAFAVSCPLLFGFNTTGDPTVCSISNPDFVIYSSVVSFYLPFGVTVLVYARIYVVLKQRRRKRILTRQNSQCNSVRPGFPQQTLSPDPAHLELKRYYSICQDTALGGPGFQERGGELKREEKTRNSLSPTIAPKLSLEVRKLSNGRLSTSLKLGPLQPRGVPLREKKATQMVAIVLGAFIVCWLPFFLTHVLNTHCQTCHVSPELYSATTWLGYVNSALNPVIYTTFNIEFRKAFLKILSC
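Cells expressing the human receptor were seeded at 1500 cells/well, incubated overnight at 37 degrees C in 5% CO2, then exposed to library compounds with dopamine controls for 90 minutes at 37 degrees C before luminescent detection.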
D3 ag: agonists of human D3 dopamine receptor; D3R DiscoveRx beta-arrestin cells, luminescence, 90 min; 410,000 compounds, 0.58% hits; max activation, %; in the data active = max activation above about 30%; also: 0% is about no effect
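Agonist mode: compounds and dopamine controls were applied to plated cells for 90 min at 37 degrees C after an overnight attachment at 1500 cells/well. Luminescent read-out followed 30 - 60 minutes at room temperature with DiscoveRx detection reagent.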
ClpP mod: qHTS Assay for Activators of ClpP | AID 651965, 2013 | 340,000 compounds, 1.9% hits | Potency, µM (doses to about 57.5 µM), without a hit: top-dose activity change, negative = active | purified B. subtilis ClpP, FRET peptide cleavage, 20 min | ATP-dependent Clp protease proteolytic subunit (Bacillus subtilis (strain 168)), P80244; active = well fitted falling curve with a large enough effect; inconclusive = small, poorly fitted or top-dose-only effect; inactive = no such curve, though single readings can be large or run the other way; also: potency is read from the fitted curve at half-maximal effect; the source files actives as falling curves though it sought activators and does not explain the sign; nearly all actives have a fitted effect of over 65% in size
Target sequence (P80244 whole entry, looked up): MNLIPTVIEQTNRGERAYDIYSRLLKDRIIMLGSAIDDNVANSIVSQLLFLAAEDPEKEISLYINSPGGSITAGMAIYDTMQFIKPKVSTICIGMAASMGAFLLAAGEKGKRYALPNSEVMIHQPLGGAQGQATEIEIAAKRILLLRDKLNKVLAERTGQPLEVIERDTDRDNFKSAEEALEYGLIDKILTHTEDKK
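ClpP 10 microg/mL final, pH 8 Tris/KCl buffer with BSA, glycerol, Tween-20; compound pinned in; FRET-FV substrate; RT 20 min; Ex320/Em430; ΔFRET vs ADEP 5.8 microM, DMSO, no enzyme.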
IL1B secr inh: blocks inflammasome-driven IL-1 beta release; THP-1 LPS/ATP IL-1B secretion, AlphaLISA, 16 h; stronger effect = lower value; activity change, % at 57.5 µM; 360,000 compounds, 4.7% hits; AID 743279; in the data active = activity change below about -50%; inconclusive = mostly about -30% to -49%; also: % is scaled to controls: 0 for no effect and ±100 for the full control effect
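THP-1 cells pretreated 1 hr with compounds (up to 57.5 uM final), then stimulated with LPS (250 ng/mL final) plus ATP (1.25 mM final); secreted IL-1B measured by AlphaLISA after 16 hr, decreased signal indicating inhibition.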
* hit, by the source's call; ? = inconclusive; . = no result shown. In the library only some 21% were active in any assay of this set; here they are far more common. Unless noted, calls follow the shape of the dose curve; as a rule, active = well fitted inhibition curve with a large enough effect; inconclusive = small, poorly fitted or top-dose-only effect; inactive = flat fitted curve, though single readings scatter.

SMILES	DT40 TDP1 CPT	DT40 TDP1 no CPT	DRD3 antagonist	D3 ag	ClpP mod	IL1B secr inh
Cc1ccc(C)c(C(=O)C(C)OC(=O)c2cccn2C)c1 (stereo not drawn)	?	?	-50.5*	-1.3	1.1%	10.3
CCCCCCCCN1[C@@H](CC(C)=O)c2ccc(/C=C/C(C)=O)cc2S1(=O)=O	3.98µM*	5.62µM*	.	.	0.2%	.
Cc1ccc(CN2CCSc3ccc(C(=O)Nc4cc(C)cc(C)c4)cc32)cc1	?	?	.	-4.7	4.1%	.
NS(=O)(=O)c1ccc(NC(=O)c2ccc3c(c2)CCN3S(=O)(=O)c2ccccc2)cc1	23.1µM*	10.3µM*	-1.0	-1.0	-1.8%	-4.1
O=c1c2c3nc4ccccc4nc3n(/N=C/c3ccccn3)c2ncn1-c1ccccc1	2.59µM*	?	?	-3.6	.	?
COc1cccc(C(=O)NNC(=O)c2ccc3ccccc3c2O)c1	?	9.2µM*	3.1	4.1	-3.2%	51.1
COc1ccc(NS(=O)(=O)c2cc(C)ccc2C)cc1	20.6µM*	16.4µM*	15.2	-24.1	1.2%	28.5
COCC(=O)NCc1nc2cccnc2n1Cc1ccc(F)cc1	13.6%	-0.5%	.	-0.2	-1.1%	.
O=C(c1cc2cc(F)ccc2[nH]1)N1CCN(Cc2ccc3c(c2)OCO3)CC1	?	?	-86.4*	-12.7	-9.2%	-10.1
Oc1ccccc1CN1CCC(C(O)(c2ccccc2)c2ccccc2)CC1	-14.4%	?	0.0	-4.4	-0.3%	-25.9
COc1ccc(C)cc1NC(=O)C(Sc1nnc(-c2ccncc2)n1-c1ccc(Cl)cc1)c1ccccc1 (stereo not drawn)	?	16.4µM*	?	-24.9	.	-59.4*
CCCNC(=O)C12CCC(C)(c3nc4cc(C)c(C)cc4nc31)C2(C)C (stereo not drawn)	18.4µM*	23.1µM*	-5.4	-1.3	1.4%	-9.9
CCN(CC)C(=O)C1=C(C)N(Cc2ccc(C(C)(C)C)cc2)C(=O)C(CC(=O)NCc2ccco2)C1 (stereo not drawn)	?	23.1µM*	-19.2	-0.6	0.4%	?
OC(c1ccc(-c2ccccc2)cc1)c1ncc(-c2cccc(F)c2)[nH]1 (stereo not drawn)	-23.2%	?	0.2	-0.5	-8.9%	-7.6
Cc1cc(-n2c(SCC(=O)Nc3ccc(Br)cc3)nc3n[nH]c(C)c3c2=N)ccc1Cl	?	?	-17.1	0.1	-21.0%	15.6
CC(C)(C)NC(=O)C[C@H]1C[C@H](C(=O)N2CCCCC2)[C@@]2(C)c3[nH]c4ccc(Cl)cc4c3CCN2C1=O	23.1µM*	20.6µM*	?	-20.4	-3.7%	-23.5
Oc1ccc(C[C@@H]2CNCCN2CCc2cccc3ccccc23)cc1	14.6µM*	20.6µM*	-11.1	-21.0	-6.5%	?
Cc1ccccc1OCc1nnc(SCC(=O)Nc2ccc3c(c2)oc2ccccc23)n1C	?	?	-14.1	-3.0	14.1µM*	0.0
CCOC(=O)c1ccc(NC(=S)NCCc2ccccc2)cc1	?	20.6µM*	-5.6	-13.5	-11.8%	66.7
COc1ccc(CNC(=O)CCNC(=O)C2CCN(S(=O)(=O)c3ccc(OC)cc3)CC2)cc1	-16.8%	-25.3%	-2.4	2.4	-1.9%	?
O=C(C1=C[C@@H](c2ccc(C(F)(F)F)cc2)C[C@@H](OCCCCO)O1)N1CCN(Cc2ccc3c(c2)OCO3)CC1	18.4µM*	?	-2.6	-6.1	-0.1%	?
O=c1c2ccccc2nc2n1C(CSCc1ccc(Cl)cc1Cl)CS2 (stereo not drawn)	9.2µM*	6.51µM*	77.0	2.7	-1.2%	?
CNc1nc2cccnc2s1	-5.6%	2.2%	20.2	2.2	-2.8%	12.1
Cc1cccc2c1c1ccc3c(c1n2C)C(=O)C=CC3=O	0.461µM*	0.411µM*	-28.4	0.2	-4.1%	9.9
O=C(O)CC(Cc1ccccc1)c1ccc2c(c1)OCO2 (stereo not drawn)	2.0%	-0.5%	13.4	-4.2	-3.7%	18.3
SMILES	DT40 TDP1 CPT	DT40 TDP1 no CPT	DRD3 antagonist	D3 ag	ClpP mod	IL1B secr inh
Cc1ccc(-n2nnc(-c3nccn3C)n2)cc1	23.1µM*	20.6µM*	?	-14.7	-8.1%	10.8
Cc1ccc(S(=O)(=O)Nc2cccc3c2O[C@@H](CN(C)C(=O)Nc2ccc4c(c2)OCO4)[C@H](C)CN([C@@H](C)CO)C3=O)cc1	?	?	6.7	-5.1	-2.8%	-0.8
CN(C)Cc1cc(C(C)(C)C)cc(C(C)(C)C)c1O	?	7.2%	-3.8	0.3	-3.6%	-12.8
CCCc1c(O)c2ccccc2[nH]c1=O	11.0%	-5.1%	1.8	2.1	14.1µM*	11.1
CCN1CCN(S(=O)(=O)c2ccc(Cl)c(C(=O)N(C)Cc3ccccc3)c2)CC1	?	-24.9%	-0.8	2.9	-2.8%	-20.0
C=CCC1(Cl)C(=O)C(Cl)=C(N2CCN(C)CC2)C1(OC)OC (stereo not drawn)	0.4%	-2.7%	-0.9	-19.9	-0.3%	15.8
Cc1ccc(C)c(NC2=C(Cl)C(=O)OC2OC(=O)c2ccco2)c1 (stereo not drawn)	23.1µM*	23.1µM*	-3.4	2.0	-0.7%	-90.3*
CCOC(=O)N(C)c1c(CC)nc2c(OCc3ccccc3C)cccn12	?	14.6µM*	0.0	-6.2	-5.5%	10.7
O=C(N/N=C/c1c(Cl)cccc1Cl)c1n[nH]c2c1CCCC2	23.1µM*	11.6µM*	7.6	2.2	1.8%	-12.9
Cc1ccccc1C1CCCN(C(=O)c2cc(COc3c(F)cccc3F)on2)C1 (stereo not drawn)	23.1µM*	20.6µM*	5.8	3.4	3.0%	6.2
CCCc1nc([N+](=O)[O-])c(S(=O)(=O)c2ccccc2)n1CC(C)C	16.4µM*	3.26µM*	-19.7	10.2	.	-100.1*
CCOC(=O)c1c(NC(=O)COC(=O)CCCOc2ccc(OC)cc2)sc(C(=O)N(C)C)c1C	-0.7%	?	19.9	-8.4	2.9%	-1.6
Cc1ccccc1Nc1c(-c2ccc(N3CCOCC3)cc2)nc2ncccn12	?	?	-5.5	3.3	-0.5%	-29.0
CC(NC(=O)COC(=O)c1ccccc1F)C1CC2CCC1C2 (stereo not drawn)	-16.8%	-29.7%	-0.5	-3.8	2.4%	-10.8
Cc1cccc(N2CCN(C(=O)Cn3c(=O)c4cccn4c4ccc(F)cc43)CC2)c1C	20.6µM*	10.3µM*	.	5.1	-2.1%	.
